Test results from article PMC9838217, “Structure of SALL4 zinc finger domain reveals link between AT-rich DNA binding and Okihiro syndrome”.
Numbering of substitutions follows the chain as printed.

target: T1, SALL4 ZFC4 WT (HT-SELEX) (Mus musculus, UniProt Q8BX22 870-940); experiment: HT-SELEX; high values mean tight binding; conditions: protein: recombinant; vector His6-GST; dsDNA, one strand shown
T1 sequence: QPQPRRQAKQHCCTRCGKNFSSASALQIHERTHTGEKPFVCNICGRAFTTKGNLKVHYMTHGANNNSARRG
Outline: (§1)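 Recombinant mouse SALL4 zinc finger cluster 4 (residues 870–940, 1 µg), purified, was mixed with library DNA (1.5 µg in the first cycle, 200 ng thereafter) in 100 µl of buffer containing 10 mM Tris–HCl pH 7.5, 50 mM NaCl, poly(dI-dC) and DTT, and left for 10 min at room temperature. Complexes were captured on Ni2+ beads, washed, amplified by PCR and reselected for up to 6 cycles in triplicate, after which MiSeq sequencing and a 6-mer scan followed. Binding signal is the read fraction of each canonical k-mer, given as fold change relative to the starting random library.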

Row | Sequence | binding signal [fold-change vs cycle 0]
1 | ACACGT | 0.75 ± 0.0296
2 | TCTAGA | 1.32 ± 0.134
3 | ATGACG | 0.724 ± 0.0223
4 | AAGTCC | 0.762 ± 0.0144
5 | GCAACC | 0.327 ± 0.0217
6 | AGAACC | 0.8 ± 0.0457
7 | ATGGGG | 0.486 ± 0.0322
8 | CTGCTC | 0.36 ± 0.0162
9 | GTCTTA | 1.27 ± 0.0474
10 | CTAGTC | 0.766 ± 0.0364
11 | CACCCA | 0.431 ± 0.034
12 | TCCTCA | 0.899 ± 0.0263
13 | AAACGG | 0.53 ± 0.0454
14 | AACAGT | 1.28 ± 0.0479
15 | ATGCTG | 0.649 ± 0.0321
16 | GAGACC | 0.414 ± 0.0124
17 | CTACAA | 1.17 ± 0.0183
18 | ATTAGA | 2.12 ± 0.0407
19 | ACATAT | 2.28 ± 0.213
20 | AAGGTC | 0.725 ± 0.0449

Row | Sequence | binding signal [fold-change vs cycle 0]
21 | AAGACT | 1.29 ± 0.0445
22 | TACCAA | 1.27 ± 0.0357
23 | CATACA | 1.36 ± 0.0385
24 | ACGTTA | 1.26 ± 0.034
25 | ATGACA | 1.36 ± 0.0915
26 | ATAACC | 1.63 ± 0.137
27 | AGGGTC | 0.434 ± 0.029
28 | AGAGGA | 0.933 ± 0.0495
29 | AAGCAA | 1.18 ± 0.0487
30 | CGGAGA | 0.359 ± 0.025
31 | GGAGTA | 0.898 ± 0.0231
32 | CATTGG | 0.754 ± 0.0443
33 | GAAGGA | 0.959 ± 0.0373
34 | GTACTA | 1.24 ± 0.0382
35 | CCTCTC | 0.497 ± 0.0203
36 | AGGTCC | 0.419 ± 0.0296
37 | TACGCA | 0.51 ± 0.0296
38 | ACTCCC | 0.553 ± 0.0252
39 | CGTTCC | 0.389 ± 0.0208
40 | ACCCTG | 0.474 ± 0.0232

target: T2, SALL4 ZFC4 R900W (HT-SELEX) (Mus musculus, UniProt Q8BX22 870-940, R900W); experiment: HT-SELEX; high values mean tight binding; conditions: protein: recombinant; vector His6-GST; dsDNA, one strand shown
T2 sequence: T1 sequence with R31W
Outline: as §1

Row | Sequence | binding signal [fold-change vs cycle 0]
41 | ACACGT | 0.89 ± 0.061
42 | TCTAGA | 1.49 ± 0.119
43 | ATGACG | 0.789 ± 0.0467
44 | AAGTCC | 0.863 ± 0.0347
45 | GCAACC | 0.365 ± 0.0107
46 | AGAACC | 0.93 ± 0.0272
47 | ATGGGG | 0.546 ± 0.0309
48 | CTGCTC | 0.436 ± 0.00828
49 | GTCTTA | 1.39 ± 0.0618
50 | CTAGTC | 0.918 ± 0.0254
51 | CACCCA | 0.488 ± 0.0313
52 | TCCTCA | 1.04 ± 0.0214
53 | AAACGG | 0.652 ± 0.023
54 | AACAGT | 1.41 ± 0.0726
55 | ATGCTG | 0.712 ± 0.0351
56 | GAGACC | 0.5424 ± 0.00269
57 | CTACAA | 1.29 ± 0.0465
58 | ATTAGA | 2.08 ± 0.0537
59 | ACATAT | 1.97 ± 0.122
60 | AAGGTC | 0.885 ± 0.0273

Row | Sequence | binding signal [fold-change vs cycle 0]
61 | AAGACT | 1.49 ± 0.0431
62 | TACCAA | 1.33 ± 0.0163
63 | CATACA | 1.37 ± 0.0315
64 | ACGTTA | 1.37 ± 0.0435
65 | ATGACA | 1.41 ± 0.0578
66 | ATAACC | 1.47 ± 0.11
67 | AGGGTC | 0.524 ± 0.0447
68 | AGAGGA | 1.09 ± 0.0506
69 | AAGCAA | 1.24 ± 0.0583
70 | CGGAGA | 0.45 ± 0.0336
71 | GGAGTA | 0.991 ± 0.0565
72 | CATTGG | 0.867 ± 0.0514
73 | GAAGGA | 1.11 ± 0.0789
74 | GTACTA | 1.37 ± 0.098
75 | CCTCTC | 0.586 ± 0.028
76 | AGGTCC | 0.53 ± 0.0164
77 | TACGCA | 0.54 ± 0.0242
78 | ACTCCC | 0.612 ± 0.0294
79 | CGTTCC | 0.468 ± 0.0134
80 | ACCCTG | 0.563 ± 0.034

target: T3, SALL4 ZFC4 G921D (HT-SELEX) (Mus musculus, UniProt Q8BX22 870-940, G921D); experiment: HT-SELEX; high values mean tight binding; conditions: protein: recombinant; vector His6-GST; dsDNA, one strand shown
T3 sequence: T1 sequence with G52D
Outline: as §1

Row | Sequence | binding signal [fold-change vs cycle 0]
81 | ACACGT | 0.954 ± 0.0298
82 | TCTAGA | 1.41 ± 0.147
83 | ATGACG | 0.852 ± 0.0204
84 | AAGTCC | 0.936 ± 0.0256
85 | GCAACC | 0.503 ± 0.0559
86 | AGAACC | 0.981 ± 0.014
87 | ATGGGG | 0.615 ± 0.052
88 | CTGCTC | 0.567 ± 0.028
89 | GTCTTA | 1.35 ± 0.0901
90 | CTAGTC | 0.941 ± 0.0142
91 | CACCCA | 0.59 ± 0.0722
92 | TCCTCA | 1.06 ± 0.0234
93 | AAACGG | 0.713 ± 0.0232
94 | AACAGT | 1.35 ± 0.0692
95 | ATGCTG | 0.801 ± 0.0529
96 | GAGACC | 0.643 ± 0.0507
97 | CTACAA | 1.24 ± 0.0556
98 | ATTAGA | 1.85 ± 0.125
99 | ACATAT | 1.75 ± 0.16
100 | AAGGTC | 0.943 ± 0.0196

Row | Sequence | binding signal [fold-change vs cycle 0]
101 | AAGACT | 1.4 ± 0.0897
102 | TACCAA | 1.32 ± 0.055
103 | CATACA | 1.32 ± 0.0664
104 | ACGTTA | 1.29 ± 0.0362
105 | ATGACA | 1.39 ± 0.11
106 | ATAACC | 1.38 ± 0.107
107 | AGGGTC | 0.649 ± 0.0851
108 | AGAGGA | 1.07 ± 0.0639
109 | AAGCAA | 1.23 ± 0.0475
110 | CGGAGA | 0.543 ± 0.0379
111 | GGAGTA | 1.01 ± 0.0114
112 | CATTGG | 0.924 ± 0.0186
113 | GAAGGA | 1.08 ± 0.0796
114 | GTACTA | 1.29 ± 0.0902
115 | CCTCTC | 0.687 ± 0.045
116 | AGGTCC | 0.632 ± 0.0514
117 | TACGCA | 0.668 ± 0.0555
118 | ACTCCC | 0.716 ± 0.0322
119 | CGTTCC | 0.546 ± 0.0299
120 | ACCCTG | 0.648 ± 0.0451
